Results filed as inconclusive are left out. Calls of active or inactive are those of the source. Calls follow the shape of the full dose curve.
% is scaled to controls: 0 for no effect and ±100 for the full control effect.

In this test the target is Acetylcholinesterase (Homo sapiens) (UniProt P22303). The experiment in a line: Acetylcholinesterase (AChE) small molecule antagonists: colormetric cell-based qHTS assay (AID 1347395). Also: nearly all actives have a fitted effect of over 30% in size. Conditions: SH-SY5Y cells AChE activity, colorimetric (Ellman); series mostly up to 115 µM; activity, negative = inhibition: at the top concentration. In a few lines: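 Colorimetric read-out: DTNB detects thiocholine released when cellular AChE in SH-SY5Y cells hydrolyses acetylthiocholine. Cells attached overnight, received compound for 30 min at 37 C, then substrate mix for 90 min at 37 C.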
Acetylcholinesterase (Homo sapiens), sequence (P22303 whole entry, looked up): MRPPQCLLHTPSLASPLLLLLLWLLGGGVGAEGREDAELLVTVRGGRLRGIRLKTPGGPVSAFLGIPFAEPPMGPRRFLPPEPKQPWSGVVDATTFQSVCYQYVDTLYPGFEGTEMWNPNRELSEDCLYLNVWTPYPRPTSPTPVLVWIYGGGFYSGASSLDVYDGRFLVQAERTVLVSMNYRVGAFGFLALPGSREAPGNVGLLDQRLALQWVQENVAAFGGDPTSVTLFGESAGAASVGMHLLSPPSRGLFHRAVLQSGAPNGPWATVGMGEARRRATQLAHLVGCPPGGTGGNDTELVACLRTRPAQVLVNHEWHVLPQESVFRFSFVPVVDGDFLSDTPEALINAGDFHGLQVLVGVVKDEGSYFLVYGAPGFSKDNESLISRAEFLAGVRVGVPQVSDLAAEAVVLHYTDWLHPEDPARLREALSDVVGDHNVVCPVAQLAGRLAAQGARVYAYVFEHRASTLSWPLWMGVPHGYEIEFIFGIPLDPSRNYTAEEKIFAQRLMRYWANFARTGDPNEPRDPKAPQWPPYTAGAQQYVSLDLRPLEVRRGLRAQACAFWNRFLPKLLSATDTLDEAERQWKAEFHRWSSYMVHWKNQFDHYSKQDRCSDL
`C=CC(C)(O)CCCC(C)CCCC(C)CCCC(C)C` (stereo not given): the “activity, negative = inhibition” value was -1.66% (inactive).

With `CC(=O)OC1CCCCC1C(C)(C)C` (stereo not given), the “activity, negative = inhibition” value was -2.9% (inactive).

With `CC1=C(/C=C/C(C)=C/C=C/C(C)=C\C=O)C(C)(C)CCC1`, the “activity, negative = inhibition” value was -7.26% (inactive).

For `CC(C)(C)c1csc(-c2cc3cc(OCc4ccccc4CC(=O)O)ccc3o2)n1`, the “activity, negative = inhibition” value was -4.24% (inactive).

For `CCCCC/C=C\CCC=O`, the “activity, negative = inhibition” value is -2.68% (inactive).

For `CCc1ccc(C)nc1`, the “activity, negative = inhibition” value is 1.08% (inactive).

With `CC(=O)CC(=O)OC(C)(C)C`, the “activity, negative = inhibition” value was -4.31% (inactive).

Consider `N#CCCOCCOCCC#N`, for which the “activity, negative = inhibition” value is 5.48% (inactive).

Regarding `CCCCCCCCCCCCCCCC(=O)OC/C=C(C)/C=C/C=C(C)/C=C/C1=C(C)CCCC1(C)C`, the “activity, negative = inhibition” value is 0.707% (inactive).

As to `CCCCCCCCC(=O)OCC(C)OC(=O)CCCCCCCC` (stereo not given), the “activity, negative = inhibition” value was -0.723% (inactive).

Consider `CN(C)c1ccc(SC#N)cc1`, for which the “activity, negative = inhibition” value was 0.841% (inactive).

Turning to `C[C@H](CCC(=O)O)[C@H]1CC[C@H]2[C@@H]3[C@H](O)C[C@@H]4C[C@H](O)CC[C@]4(C)[C@H]3C[C@H](O)[C@]12C`, the “activity, negative = inhibition” value was 4.34% [at 52.9 µM] (inactive).

In the case of `O=C1CCCCCCCCCCCCCCCO1`, the “activity, negative = inhibition” value was -0.982% (inactive).

`COc1ccc(-c2coc3cc(O)ccc3c2=O)cc1`: the “activity, negative = inhibition” value was -0.424% (inactive).

As for `Oc1cccc(Nc2ccccc2)c1`, the “activity, negative = inhibition” value was 1.1% (inactive).

With `CC1(C)S[C@@H]2[C@H](N=CN3CCCCCC3)C(=O)N2[C@H]1C(=O)O`, the “activity, negative = inhibition” value was -3.21% [at 52.9 µM] (inactive).

Take `C=C(C)CCO`: the “activity, negative = inhibition” value was 2% (inactive).

For `NC(=S)N/N=C/c1cccnc1`, the “activity, negative = inhibition” value is 0.281% [at 52.9 µM] (inactive).

Take `FC(F)(F)C(F)(F)C(F)(F)C(F)(F)C(F)(F)C(F)(F)C(F)(F)C(F)(F)Br`: the “activity, negative = inhibition” value was 1.36% [at 52.9 µM] (inactive).

With `O=[N+]([O-])c1ccc(F)c(Cl)c1`, the “activity, negative = inhibition” value was -0.383% (inactive).

Take `CCCCCCCCc1ccc(Nc2ccc(CCCCCCCC)cc2)cc1`: the “activity, negative = inhibition” value was -0.145% [at 52.9 µM] (inactive).

As for `O=C(O)c1cccc(C(F)(F)F)c1`, the “activity, negative = inhibition” value is 1.77% (inactive).

`C=CCCCCCCCCCCCCCC`: the activity, negative = inhibition is 0.819% [at 23.6 µM] (inactive).

For the molecule `O=CNc1ccccc1`, the “activity, negative = inhibition” value is 3.68% (inactive).

Regarding `CC(S)C(C)S` (stereo not given), the “activity, negative = inhibition” value is -0.21% (inactive).

With `O=C(NS(=O)(=O)/C=C/c1cccs1)c1ccc(F)cc1Br`, the “activity, negative = inhibition” value was 1.9% (inactive).

For the molecule `CCCCCCCCN(C)CCCCCCCC`, the “activity, negative = inhibition” value is 6.77% (inactive).

`COC(C)=O`: the “activity, negative = inhibition” value is 3.17% (inactive).

`CC(O)COC(C)(C)C` (stereo not given): the “activity, negative = inhibition” value was 0.989% (inactive).

For `Oc1cccc2c(O)cccc12`, the “activity, negative = inhibition” value is -5.03% (inactive).

As to `CC(C)(C)c1ccccc1`, the “activity, negative = inhibition” value is 0.372% (inactive).

`CCCCCCCCCCc1ccccc1`: the “activity, negative = inhibition” value is 0.665% (inactive).

On to `CC(C)(C)C(=O)OCOC(=O)C1N2C(=O)CC2S(=O)(=O)C1(C)C` (stereo not given), for which the “activity, negative = inhibition” value was -0.17% [at 52.9 µM] (inactive).

As to `CCOC(OCC)C(=O)c1ccccc1`, the “activity, negative = inhibition” value is 1.31% (inactive).

Regarding `Cc1ccc(O)cn1`, the “activity, negative = inhibition” value is 6.37% (inactive).

Turning to `CC(C)(C)c1ccc(N)cc1`, the “activity, negative = inhibition” value was 0.508% (inactive).

Consider `CC(C)(c1ccc(Oc2ccc3c(c2)C(=O)OC3=O)cc1)c1ccc(Oc2ccc3c(c2)C(=O)OC3=O)cc1`, for which the “activity, negative = inhibition” value is -0.386% (inactive).

Consider `COc1cc(C(C)C)ccc1C`, for which the activity, negative = inhibition was 0.291% [at 23.6 µM] (inactive).

`CC(=C(CCOC(=O)C(C)C)SSC(CCOC(=O)C(C)C)=C(C)N(C=O)Cc1cnc(C)nc1N)N(C=O)Cc1cnc(C)nc1N`: the “activity, negative = inhibition” value is -4.41% [at 52.9 µM] (inactive).

Consider `OCC(F)(F)F`, for which the “activity, negative = inhibition” value is 4.42% (inactive).

(Values after PubChem BioAssay (Tox21).)
